This is a sample that favours compounds with a hit; in the whole collection about 2.5% have one here.
Rce1 inh: yeast Rce1p protease inhibitors, primary screen, biochemical, fluorescence, cell-free homogeneous. CAAX prenyl protease 2 (Saccharomyces cerevisiae (strain ATCC 204508 / S288c)), Q03530. yeast membranes, quenched prenylated peptide cleavage fluorescence. calls only. actives 0.27% (n = 290,000). AID 2563, 2010;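 active = fall in fluorescence gain of 50% or more versus controls, with final raw signal at or below 3038400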
Target sequence (Q03530 whole entry, looked up): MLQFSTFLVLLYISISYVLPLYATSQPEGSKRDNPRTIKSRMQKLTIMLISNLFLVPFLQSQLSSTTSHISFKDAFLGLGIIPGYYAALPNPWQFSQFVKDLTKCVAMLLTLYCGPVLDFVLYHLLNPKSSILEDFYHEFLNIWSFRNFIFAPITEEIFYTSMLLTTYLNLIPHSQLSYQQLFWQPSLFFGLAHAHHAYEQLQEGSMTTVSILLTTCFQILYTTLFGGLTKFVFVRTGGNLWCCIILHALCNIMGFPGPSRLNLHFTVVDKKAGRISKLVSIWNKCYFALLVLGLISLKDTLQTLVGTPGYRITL
MEKK2 WT-MEK5: modulators of MEK5 binding to wildtype MEKK2, primary screen, biochemical, multiplex bead flow cytometry, Alexa488-MEK5; Alexa488-MEK5 binding to MEKK2 WT; actives lie on both sides; binding response (% of control), % at 10 µM; Mitogen-activated protein kinase kinase kinase 2 (Homo sapiens), Q9Y2U5; actives 1.1% (n = 290,000); in the data active = binding response below about 67% or above about 130%
UBC13 polyUb: UBC13 polyubiquitin chain formation inhibitors, primary screen, biochemical, TR-FRET, uHTS; inhibition, % at 20 µM; actives 0.47% (n = 330,000); Ubiquitin-conjugating enzyme E2 N (Homo sapiens), P61088; in the data active = inhibition above about 45%, passing the limit was not always enough
Target sequence (P61088 whole entry, looked up): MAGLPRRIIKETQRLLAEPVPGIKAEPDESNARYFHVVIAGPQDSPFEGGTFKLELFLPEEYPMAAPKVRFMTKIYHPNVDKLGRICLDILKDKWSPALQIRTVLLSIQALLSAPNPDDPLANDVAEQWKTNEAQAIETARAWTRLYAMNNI
MEKK3 PB1 HTS: modulators of MEKK3-MEK5 PB1 binding, primary screen, biochemical, wildtype MEKK3, multiplex bead flow cytometry, Alexa488-MEK5. bead-based flow cytometry, Alexa488-MEK5 binding to MEKK3; actives lie on both sides; 0 = blocked by unlabeled MEK5, 100 = vehicle. binding response (% of control), % at 10 µM. actives 1.4% (n = 290,000);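 active = binding response more than 3 SD above or below the average of its plate-row segment, actives on both sides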;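 note: Alexa488 bead fluorescence after subtracting the streptavidin-only scavenger bead signal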
MEKK2mut PB1 HTS: MEK5 binding signal on mutant MEKK2 PB1, primary screen, biochemical, multiplex bead flow cytometry, Alexa488-MEK5; AID 1530, 2009; actives 0.35% (n = 290,000); Alexa488-MEK5 binding to MEKK2 mutant; percent response, % at 10 µM; in the data active = percent response above about 24%, passing the limit was not always enough
Numbers stand for hits; – = inactive; ? = inconclusive; · = no result given; + = active, no number; [ ] = another dose, or the depositor's remark.

SMILES	Rce1 inh	MEKK2 WT-MEK5	UBC13 polyUb	MEKK3 PB1 HTS	MEKK2mut PB1 HTS
COc1cc(C(=O)N/N=C(\c2ccccc2)c2ccccn2)cc(OC)c1OC	–	–	–	134	–
CCOc1ccc2[nH]c(=O)c(CN(CCN3CCOCC3)Cc3nnnn3C(C)(C)CC)cc2c1	+	·	–	·	·
CC1CCN(C(=O)C(C)Sc2nc(-c3ccccc3)cc(C(F)(F)F)n2)CC1 (configuration not stated)	–	–	–	–	–
NC(=O)N1N=C2/C(=C/c3ccccc3)CCCC2C1c1ccccc1 (configuration not stated)	+	–	–	–	–
CC1Oc2ccccc2C=C1/C=N/NC(=O)[C@@H](C)NC(=O)OC(C)(C)C (some centres not stated)	+	–	–	–	–
O=C(Nc1ccc(F)cc1F)Nc1csc2ccccc12	–	–	–	–	–
CC(=O)Nc1ccc(Br)cc1C(=O)C(=O)O	–	–	–	–	–
COc1ccc(-n2nc3c(N4CCC(C(=O)N5CCC(C)CC5)CC4)nnc(C)c3c2C)cc1	–	476.0	–	139.0	920.0
NS(=O)(=O)c1cccc(NC(=O)CN2CCN(Cc3ccc4c(c3)OCO4)CC2)c1	–	–	–	–	–
COc1ccc(/C=N/NC(=O)CNC(=O)COc2ccccc2)cc1	–	4.0	–	–	–
COCCCNC(=O)c1cc2c(-c3cccc(OC)c3)nn(C)c2s1	+	–	–	–	–
c1ccc(-c2sc3ccccc3c2-c2ccc(OCCN3CCCC3)cc2)cc1	·	·	81.6	·	·
COC(C/C=C/[C@H](O)[C@@H](C)OCc1ccccc1)OC	+	–	–	–	–
COc1ccc(-n2c(N)c(C(=O)NCc3ccco3)c3nc4ccccc4nc32)c(OC)c1	+	–	–	–	–
CN(C)CCCN(C(=O)c1ccc(S(=O)(=O)N2CCc3ccccc32)cc1)c1nc2c(Cl)cccc2s1	–	257	–	–	58
Cc1cc(OCC(=O)N2CCC(C(=O)O)CC2)c2c(C)cc(=O)oc2c1	+	–	–	–	–
CCCCS(=O)(=O)N1CCN(S(=O)(=O)c2ccc(Cl)s2)CC1	–	–	–	–	–
C=CCNC(=O)/C(C#N)=C/c1ccccc1[N+](=O)[O-]	–	4.0	–	–	–
CCCN(CCC)CCNC(=O)c1cc2c(-c3ccccc3F)nn(C)c2s1	+	–	–	–	–
O=C(COc1ncnc2cc([N+](=O)[O-])ccc12)NC(=O)NC1CCCCC1	+	–	–	–	–
O=C(NCCc1c[nH]c2ccccc12)OCCSS(=O)(=O)O	+	–	–	–	–
O=C(c1ccc(S(=O)(=O)N2CCCCC2)cc1)N1CCCc2ccccc21	–	–	–	–	–
CC(C)c1ccc(NC(=O)COc2nncc3ccccc23)cc1	+	–	–	–	–
Cc1ccccc1OCC(O)CN1CCC(C)CC1 (configuration not stated)	–	0.0[inhibitor]	–	1.0[inhibitor]	–
O=S1(=O)NC(C2CC2c2ccccc2)CCO1 (configuration not stated)	–	–	–	–	–
SMILES	Rce1 inh	MEKK2 WT-MEK5	UBC13 polyUb	MEKK3 PB1 HTS	MEKK2mut PB1 HTS
COc1ccccc1NC(=O)COc1ccc2c(c1)OCO2	–	–	–	–	–
Oc1ccc2ccccc2c1C=Nc1cc(C(F)(F)F)ccc1N1CCCC1	–	6.0	–	–	–
O=S(=O)(c1ccccc1)c1cnn2c(C(F)(F)F)cc(-c3ccc(F)cc3)nc12	+	–	–	–	–
CCn1cc(/C=C(\NC(=O)c2ccccc2)C(=O)N2CCOCC2)c2ccccc21	+	–	–	–	–
FC(F)(F)c1cc(-c2ccco2)nc(NCc2cccnc2)n1	–	·	–	·	·
Cc1ccc2oc(=O)c3cc(C(=O)NCCCN4CCCC(C)C4)sc3c2c1 (configuration not stated)	–	136.0	–	–	–
CC(=O)NS(=O)(=O)c1ccc2c(c1)C(=O)c1cc(S(=O)(=O)NC(C)=O)ccc1-2	–	-8.0	–	–	–
O=C(NCc1ccccn1)c1ccc(Cn2c(=S)[nH]c3ccc(Br)cc3c2=O)cc1	–	–	?	–	–
Cc1cc2n(n1)C(c1ccccc1)CC(c1ccc(Br)cc1)=N2 (configuration not stated)	·	–	·	–	–
CC(C)C(NC(=O)C12CC3CC(CC(C3)C1)C2)C(=O)N/N=C/C1=C(N2CCOCC2)C(=C\c2ccc([N+](=O)[O-])cc2)/CC1 (configuration not stated)	–	-2.0	–	–	–
O=C(CC1(O)C(=O)N(C/C=C/c2ccccc2)c2ccccc21)c1ccccn1 (configuration not stated)	+	–	–	–	–
O=C(CCCc1c[nH]c2ccccc12)NCc1cccs1	–	–	–	–	–
CC(C)Cc1ccc(CN2CCCC(NC(=O)CSc3nncn3C)C2)cc1 (configuration not stated)	–	–	–	–	–
CCCCNC(=O)c1cc2cc(OC)ccc2[nH]1	–	–	–	–	–
COc1cc(C(CCN2CCOCC2)c2c(OC)cc(OC)c3c(C)cc(=O)oc23)cc(OC)c1OC (configuration not stated)	–	–	–	–	–
O=C(O)c1ccc(CN(c2ccccn2)S(=O)(=O)c2ccccc2)cc1	+	–	–	–	–
O=C(CC1(O)C(=O)N(CCc2ccccc2)c2ccccc21)c1ccccn1 (configuration not stated)	–	–	–	–	–
O=C1Nc2ccc(Br)cc2C12NNc1ccccc1O2 (configuration not stated)	–	-4.0	–	–	–
COc1cc2ncnc(NCc3cccc(Cl)c3)c2cc1OC	–	138	–	–	–
COC(C/C=C/C(=O)[C@H](C)OCc1ccccc1)OC	+	–	–	–	–
CCOC(=O)N1CCN(CC(=O)Nc2sccc2C#N)CC1	–	–	–	–	–
CCN(CC)CCNC(=O)CS(=O)Cc1nc(-c2ccc(C)cc2)oc1C (configuration not stated)	–	–	–	–	–
N#C/C(=C\c1ccc(Sc2nc3ccccc3[nH]2)o1)c1ccccc1	–	–	–	–	–
COc1ccc(C(=O)[C@H]2[C@H]3C(=O)N(c4ccc(OC(C)=O)cc4)C(=O)[C@H]3C3C=CC=NN32)cc1 (some centres not stated)	–	–	–	–	–
Cc1c(/C=C2\NC(=O)NC2=O)c2ccccc2n1C	–	–	–	–	–
CC(Sc1nc2ccccc2s1)C(=O)Nc1ccc2c(c1)OCO2 (configuration not stated)	–	–	–	–	–
COC(=O)c1cc(C(=O)OC)cc(N2C(=O)CC(NNC(=O)c3ccccc3Br)C2=O)c1 (configuration not stated)	–	–	–	–	–
CCCCn1c(N)c(N(CC(C)C)C(=O)C2CCCN(C(=O)c3ccc(Cl)cc3)C2)c(=O)[nH]c1=O (configuration not stated)	–	·	–	·	·

Screening results: PubChem, several laboratories
